Bioassay records as filed in PubChem BioAssay.
HT1080NT lethal = qHTS for induction of synthetic lethality in tumor cells producing 2HG: qHTS for the HT-1080-NT fibrosarcoma cell line; HT-1080-NT fibrosarcoma viability, CellTiter-Glo ATP luminescence, 48 h; Potency, µM (doses to about 46.1 µM), for inactives: at the top dose activity, negative = less viability, actives largely listed as cytotoxic; 360,000 compounds, 1.6% hits; AID 686970, 2013;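 further: NT is the 2HG producing partner of a matched IDH1 knockdown line; 0% = DMSO-treated cells and -100% = media-only wells without cells; nearly all actives have a fitted effect of over 55% in size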
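Fibrosarcoma NT cells, 750 per well in 5% FBS RPMI, were exposed to compound for 48 hours. Viability: CellTiter-Glo luminescence.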
HT1080 IDH1KD tx = qHTS for induction of synthetic lethality in tumor cells producing 2HG: qHTS for the HT-1080-IDH1KD cell line; HT-1080 IDH1 knockdown viability, ATP luminescence, 48 h; Potency, µM (top dose mostly 46.1 µM), for inactives: at the highest dose activity, negative = toxicity, actives largely listed as cytotoxic; 360,000 compounds, 2% hits; AID 686971, 2013;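 further: 0% = DMSO wells and -100% = cell-free medium wells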
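Assay cells: HT-1080 with IDH1 knockdown, 750 per well, RPMI/5% FBS. Exposure: 48 h at 37 °C following 2 h pre-incubation. Read: CellTiter-Glo luminescence; fitted concentration-response, curve class assigned.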
SW480 rereplic = A quantitative high throughput screen for small molecules that induce DNA re-replication in SW480 colon adenocarcinoma cells | SW480 DNA re-replication, Hoechst DNA content imaging, 48 h | Potency, µM (highest dose often 46.1 µM), inactives show at the top dose re-replication activation, hits mostly activators | 340,000 compounds, 1.8% hits | AID 624297, 2012; further: % of control where 0% means no effect; nearly all actives have a fitted effect of over 55% in size
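SW480 cells exposed to compounds for 48 hr at 37 C, 5% CO2, then Hoechst-stained 40 min. Nuclear DNA content imaged by fluorescence scanning (405 nm excitation, 500-530 nm emission); re-replication scored as increased high-intensity nuclei.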
MCF10A rerep = A quantitative high throughput screen for small molecules that induce DNA re-replication in MCF 10a normal breast cells. Potency, µM (highest dose often 46.1 µM), for the others: at the highest dose activity, positive = re-replication, usual class: activators. 350,000 compounds, 2.9% hits. AID 624296, 2012. MCF 10A DNA re-replication, Hoechst nuclear intensity, 48 h; further: % of control where 0% means no effect; nearly all actives have a fitted effect of over 50% in size
KB-3-1 tox = qHTS assay for MDR1-selective chemotherapeutics: Primary screen using the parental adenocarcinoma cell KB-3-1. KB-3-1 viability, CellTiter-Glo ATP luminescence, 72 h. Potency, µM (top dose mostly 46.1 µM), most hits filed as cytotoxic. 400,000 compounds, 1.4% hits; further: on the % scale 0 is the no-effect control and ±100 the full control effect; nearly all actives have a fitted effect of over 60% in size
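Parental KB-3-1 adenocarcinoma cells in phenol-red-free DMEM with 10% FBS were pin-treated with compounds at several concentrations, incubated 72 h at 37 °C, and viability read by CellTiter-Glo luminescence; concentration-effect curves were fitted after normalization.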
KB-V1 MDR tox = qHTS assay for MDR1-selective chemotherapeutics: Primary screen using the drug-selected MDR subline cells KB-V1 | KB-V1 MDR cells viability, CellTiter-Glo, 72 h | Potency, µM (series often up to 46.1 µM), hits mostly cytotoxic | 400,000 compounds, 3.4% hits | AID 1347076, 2019; further: on the % scale 0 is the no-effect control and ±100 the full control effect; nearly all actives have a fitted effect of over 60% in size
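KB-V1 MDR subline cells in DMEM (phenol-red free, 10% FBS) exposed to compounds in qHTS concentration series for 72 h at 37 degrees C. Viability read by CellTiter-Glo luminescence; concentration-effect curves fitted after normalization and correction.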
* = called active by the depositor; i = inactive; ? = inconclusive; / = not tested or not shown; ! = not confirmed by another sample; [ ] = remark or other dose. In the library only some 8% were active in any assay of this set; here they are far more common. The call rests on the fitted dose curve; in most records, active means well fitted curve in the direction sought with a large enough effect; inconclusive means small, poorly fitted or top-dose-only effect, or another doubt; inactive means no such curve, though single readings can be large; an effect the other way counts as inactive or inconclusive. Potency means the concentration at half of the fitted maximal effect.

SMILES	HT1080NT lethal	HT1080 IDH1KD tx	SW480 rereplic	MCF10A rerep	KB-3-1 tox	KB-V1 MDR tox
CCOc1ccc(C(=O)NCC(c2cccs2)N(C)C)cc1OCC (stereo not given)	-5%	5%	-3%	-10%	i	23µM*
CC(=NNC(=S)Nc1cccc(Cl)c1)c1ccccn1	18µM*	?	?	?	?	?
O=C(CN1C(=O)CCOc2ccccc21)Nc1cccc(S(=O)(=O)N2CCOCC2)c1	4%	-6%	-7%	-4%	i	?
COc1cc2oc(=O)cc(-c3ccc(-c4ccc(N(C)C)cc4)cc3)c2c(OC)c1OC	-2%	-5%	-27%	1µM*	i	i
Cn1c(N=Nc2ccc(N3CCOCC3)cc2)[n+](C)c2ccccc21	?	?	13µM*	26%	i	i
CC[C@H](C)[C@@H]1NC(=O)[C@H]([C@@H](C)CC)NC(=O)[C@@H](CC(C)C)NC(=O)[C@H](Cc2ccccc2)NC(=O)[C@H](Cc2ccccc2)NC(=O)[C@@H]2CCCN2C(=O)[C@@H]2CCCN2C(=O)[C@H](C(C)C)NC(=O)[C@H](CC(C)C)NC1=O	?	?	?	21µM*	?	i
CCOC(=O)C1(Cc2ccccc2C)CCCN(Cc2ccc(NC(C)=O)cc2)C1 (stereo not given)	-25%	-2%	3%	0%	i	i
COc1ccc2[nH]c(N=Nc3ccccc3C)c(O)c2c1	-3%	-1%	-2%	14%	i	i
N#CC(=Cc1ccncc1)c1ccccc1	11%	11%	-4%	11%	?	13µM*
Cc1ccc(NC(=O)CN(C)C(=O)Cn2ncc(Cl)c(Cl)c2=O)cc1	?	21µM*	?	3.3µM*	?	?
Cc1ccc(-n2nc(C(=O)c3ccccc3)n3c(=O)c(Cc4ccccc4)nnc23)cc1	-3%	-3%	5%	-4%	i	16µM*
O=C(CSc1nc(C(F)(F)F)cc(=O)[nH]1)NCc1ccc2c(c1)OCO2	6%	4%	-6%	1%	i	i
CC(C)(C)OC(=O)N1CCCC1C(=O)NCCc1ccccc1 (stereo not given)	10%	15%	0%	?	i	i
O=C(Nc1cccc(F)c1)c1ccc(Cn2cc([N+](=O)[O-])cn2)o1	-19%	-2%	3%	-1%	i	13µM*
Cc1oc2ccc(OCC(N)=O)cc2c1C(=O)OC(C)C	-17%	-27%	8%	0%	23µM*	?
CCC(c1nnnn1-c1ccc2c(c1)OCCO2)N1CCN(C/C=C/c2ccccc2)CC1 (stereo not given)	-21%	-23%	/	/	i	8.2µM*
O=C(Nc1ccccc1N1CCOCC1)c1ccc([N+](=O)[O-])o1	-3%	1%	?	6%	i	?
COc1cc(OC)cc(-c2nnc(SCC(=O)N(C(C)C)C(C)C)o2)c1	4%	-1%	-1%	?	i	i
O=C(NCc1cccn1Cc1ccccc1)Nc1ccc(Br)cc1F	/	/	/	/	i	i
Cc1nnsc1C(=O)NC1CCCc2c1cnn2-c1cc(F)cc(F)c1 (stereo not given)	2%	0%	-4%	-1%	i	i
Cc1cccc(NC(=O)c2ccc(NC(C)c3ccccc3)c([N+](=O)[O-])c2)n1 (stereo not given)	14%	0%	?	0%	?	i
Cc1cccc(C)c1NC(=O)COC(=O)c1ccc(N2CCCC2)c([N+](=O)[O-])c1	8%	11%	1%	-1%	i	i
COc1ccc(-n2ncc(Cl)c(Cl)c2=O)cc1	4.6µM*	8.2µM*	3%	0.82µM*	5.2µM*	?
COc1ccc(NC(=O)c2sc3nc(C)cc(C)c3c2N)c(OC)c1	12%	24%	15µM*	?	i	i
CC(C)n1c(NCc2ccccc2O)nc2ccccc21	1%	-7%	3%	-1%	i	i
SMILES	HT1080NT lethal	HT1080 IDH1KD tx	SW480 rereplic	MCF10A rerep	KB-3-1 tox	KB-V1 MDR tox
COc1ccc(C(=O)NNC(=O)c2cccc(S(=O)(=O)N3CCOCC3)c2)cc1	2%	2%	2%	0%	i	?
C=C1C=C(C(F)F)n2ncc(C(=O)N3CCc4ccccc4C3)c2N1	/	/	/	/	?	i
COc1ccc(COc2ccccc2C(=O)NCc2ccccc2)cc1F	-2%	-16%	12%	?	i	15µM*
C[C@H](O)[C@@H]1CN2CCc3c([nH]c4ccc(-c5ccc6c(c5)OCO6)cc34)[C@@H]2C[C@@H]1N(C)C(=O)Nc1ccc(F)cc1	?	21µM*	/	/	5.8µM*	?
Cc1cccc(NC(=O)CSCC(=O)Nc2ccccc2N2CCCC2)c1	-2%	-11%	1%	2%	i	?
O=C(N/N=C/c1cccs1)c1cc(C2CC2)nc2ccccc12	?	?	18µM*	8.2µM*	18µM*	?
Cc1ccc(CNC(=O)c2cccn2-c2nnc(N3CCCCC3)s2)cc1	/	/	/	/	i	i
O=C(Cc1ccc(Cl)c(Cl)c1)Nc1cccc(S(=O)(=O)N2CCOCC2)c1	-24%	?	-5%	8%	i	?
CSc1ccccc1NC(=O)CN(C)C(=O)c1c(C)nn(Cc2ccccc2)c1C	-2%	-8%	-4%	-2%	i	21µM*
CC(C)C(=O)Nc1ccc(-c2nc3cccnc3o2)cc1	-1%	9%	-14%	?	i	?
CN(C)c1oc(/C=C/c2ccccc2)nc1C#N	-3%	-1%	15µM*	?	i	?
Brc1ccc2ncnc(Nc3ccc(N4CCOCC4)cc3)c2c1	-25%	-27%	?	?	?	2.9µM*
CC1(Cc2ccc(F)cc2)C(=O)Nc2ccc(S(=O)(=O)NC3CCCCC3)cc21 (stereo not given)	-25%	2%	/	/	i	i
CC(C)n1ncc2c(C(=O)N3CCN(Cc4ccc(Cl)s4)CC3)cc(C3CC3)nc21	3%	-12%	5%	?	?	8.2µM*
CC1=C(C(=O)N(C)C)CC(CC(=O)NCCCCc2ccccc2)C(=O)N1CCC1=CCCCC1 (stereo not given)	4%	12%	/	/	i	i
Cc1cc(Cl)ccc1Oc1nc(-c2ccc(F)cc2)ccc1C#N	0%	-2%	13%	?	?	?
CCc1cc(-c2n[nH]c(=S)n2CC)cs1	1%	2%	0%	5%	?	?
CCOC(=O)c1sc2nc(C)cc(C)c2c1N	0%	-16%	?	18µM*	i	i
CCC(CC)C(=O)NCCCCc1ccccc1	-1%	-3%	4%	-1%	i	?
